Screen size: about 16,000 compounds; about 5,700 (36%) were called active. About 24% were inconclusive and are not listed. The list shows a part of the results. Values without a mark were called inactive. Calls come from the whole dose curve; as a rule, active = well fitted curve in the direction sought with a large enough effect; inconclusive = small, poorly fitted or top-dose-only effect, or effect the other way; inactive = no such curve, though single readings can be large or run the other way.
What follows are molecules tested against Cytochrome P450 1A2 (Homo sapiens) (UniProt P05177) (assay: Cytochrome panel assay with activity outcomes). Settings: recombinant CYP, pro-luciferin dealkylation, luminescence, p450-cyp1a2; series mostly up to 57.1 µM; activity, negative = inhibition: at the top concentration.
Cytochrome P450 1A2 (Homo sapiens), sequence (P05177 whole entry, looked up): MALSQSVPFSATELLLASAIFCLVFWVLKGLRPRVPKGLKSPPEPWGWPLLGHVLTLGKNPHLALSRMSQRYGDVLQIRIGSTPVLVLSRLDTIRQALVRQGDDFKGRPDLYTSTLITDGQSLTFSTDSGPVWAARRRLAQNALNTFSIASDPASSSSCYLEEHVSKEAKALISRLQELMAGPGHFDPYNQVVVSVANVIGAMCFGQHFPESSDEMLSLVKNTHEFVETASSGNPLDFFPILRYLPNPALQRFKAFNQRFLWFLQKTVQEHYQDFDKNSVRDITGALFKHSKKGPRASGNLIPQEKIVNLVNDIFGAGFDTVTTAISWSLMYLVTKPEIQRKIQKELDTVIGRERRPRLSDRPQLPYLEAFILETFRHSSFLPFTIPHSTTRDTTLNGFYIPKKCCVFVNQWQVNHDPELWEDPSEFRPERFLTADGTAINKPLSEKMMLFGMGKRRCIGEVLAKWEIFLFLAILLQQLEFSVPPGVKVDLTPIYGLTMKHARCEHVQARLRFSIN
In the case of `CC(C)(C)c1ccc(OC(=O)Cn2c(C(F)(F)F)nc3ccccc32)cc1`, the “activity, negative = inhibition” value is reported as -33.8%.
For `COC(=O)c1ccc(C(NC(=O)c2ccccc2)[C@]2(C)C[C@H]2C2CCCCC2)cc1` (some centres undefined), the “activity, negative = inhibition” value was -1.81%.
For `Cc1nc2c(ccc3nc(NC(=O)c4ccc5c(c4)OCCO5)sc32)s1`, the AC50 was 3.16 µM (active).
In the case of `COCCn1c(=O)c(-c2cccc(C#N)c2)nc2cnc(Oc3ccccc3)nc21`, the AC50 is reported as 15.8 µM (active).
With `N#CCCn1c(=O)c(-c2cc(F)cc(F)c2)nc2cnc(OCc3ccccc3)nc21` the AC50 was 6.31 µM (active).
With `COc1ccc(S(N)(=O)=O)cc1C(=O)NCCCN1CCN(c2ccc(C)cc2)CC1` the AC50 was “inactive”.
With `Cc1ccc(C(C2C(=O)CC(C)(C)CC2=O)C2C(=O)CC(C)(C)CC2=O)s1` the AC50 was “inactive”.
In the case of `CC(C)CN1CCC2(CC1)CCN(C(=O)c1cnccn1)CC2`, the “activity, negative = inhibition” value is reported as -7.79%.
`O=C(c1ccncc1)N1CCC2(CC1)CN(c1ccc(-c3ccccc3)cc1)C2` was tested, and the AC50 was “inactive”.
`COc1ccc(NC(=O)COC(=O)c2c3c(nc4ccccc24)CCCC3)cc1` was tested, and the AC50 was 7.08 µM (active).
In the case of `O=C(c1cccs1)n1nc(-c2ccc(Cl)cc2)nc1NCc1ccco1`, the AC50 is reported as 0.316 µM (active).
In the case of `CCC(C)Nc1c([N+](=O)[O-])cc(C)cc1[N+](=O)[O-]` (centres undefined), the AC50 is reported as 1.78 µM (active).
In the case of `COc1ccc(NC(=O)N2CC3(CCN(S(C)(=O)=O)CC3)C2)cc1`, the “activity, negative = inhibition” value is reported as -4.57%.
`Cc1cc(S(=O)(=O)NCCCN2CCOCC2)ccc1F` was tested, and the “activity, negative = inhibition” value was -23%.
In the case of `CC1(C)CC(=O)C2=C(C1)N(Cc1ccccc1)C(=O)C2(O)C(F)(F)F` (centres undefined), the “activity, negative = inhibition” value is reported as 6.23%.
In the case of `O=C(O)C[C@H](NC(=O)CP(=O)(O)O)C(=O)O.[NH-][C@@H]1CCCC[C@@H]1[NH-].[Pt]`, the activity, negative = inhibition is reported as -15.5% [at 11.4 µM].
`CC(=O)OC[C@@H]1O[C@H](CCO/N=C(\C)CCN2CCc3nc(-c4ccccc4)c(-c4ccccc4)cc3C2)C=C[C@@H]1OC(C)=O` showed an activity, negative = inhibition of 1.24% [at 11.4 µM].
For `CN(C)c1ccc(-c2ccc3ncnc(N(C)C)c3c2)cc1`, the AC50 was 0.158 µM (active).
With `COc1cc(C(=O)NC(=S)Nc2ccc3oc(=O)ccc3c2)cc(OC)c1OC` the “activity, negative = inhibition” value was -0.189%.
In the case of `CC(=O)NS(=O)(=O)c1ccc(NC(=S)NC(=O)C(C)(C)C)cc1`, the “activity, negative = inhibition” value is reported as 3.06%.
With `Cn1cc(C(=O)c2cccc(Cl)c2Cl)cc1C(=O)O` the “activity, negative = inhibition” value was 4.13%.
`COc1ccc(CN2CN=C(Nc3nc4ccccc4s3)NC2)cc1` was tested, and the AC50 was 12.6 µM (active).
With `O=C1C=C(NCC2CCCO2)C2(CCCCC2)O1` (centres undefined) the “activity, negative = inhibition” value was 11.9%.
`O=C(OCc1nc2ccccc2[nH]1)C12CC3CC(CC(C3)C1)C2` was tested, and the AC50 was 22.4 µM (active).
`CC(=O)N(/N=C1\Sc2ccccc2C1=O)c1ccccc1C` was tested, and the AC50 was 14.1 µM (active).
For `COc1ccc(O[C@H]2C=C[C@@H](c3ccccc3)O[C@H]2COC(=O)CC/C(C)=N\O[C@@H](C)CN2CCCCc3nc(C)c(C)cc32)cc1`, the “activity, negative = inhibition” value was -2.12% [at 11.4 µM].
`COc1ccc2[nH]cc(CCNc3ncncc3-c3cccc(NS(C)(=O)=O)c3)c2c1` was tested, and the AC50 was 12.6 µM (active).
For `O=C1C2=C(NC(=S)NC2c2ccc(Cl)cc2)NC(c2ccc(Cl)cc2)N1c1ccc(Cl)cc1` (centres undefined), the AC50 was 12.6 µM (active).
In the case of `Cc1ccc(NCC(=O)N/N=C/c2ccc(OC(=O)c3ccco3)cc2)cc1`, the AC50 is reported as 7.08 µM (active).
With `CCc1ccc(C(=O)CN(C#N)c2nc(C)cc(C)n2)cc1` the AC50 was 15.8 µM (active).
`CN(C)c1ncc2nc(-c3ccc(Cl)cc3)c(=O)n(C)c2n1` was tested, and the AC50 was 1.58 µM (active).
In the case of `CCN(CCO)C[C@H]1CCC[C@H]2CCCC[C@@H]21`, the AC50 is reported as 5.01 µM (active).
For `O=C(c1ccco1)N1CCC[C@@]2(CCN(C(c3ccccc3)c3ccccc3)C2)C1`, the AC50 was 25.1 µM (active).
For `Nc1nc(SC/C=C\c2ccccc2)c2[nH]cnc2n1`, the AC50 was 5.01 µM (active).
For `CCCOC(=O)c1ccc(NC(=O)c2cn(CC)c3nc(C)ccc3c2=O)cc1`, the “activity, negative = inhibition” value was -22.5%.
`CC(C)(CO[C@H]1C[C@H]2CC[C@@]1(C)C2(C)C)[N+](=O)[O-]` was tested, and the “activity, negative = inhibition” value was -17.1% [at 11.4 µM].
With `COC(=O)c1ccccc1NC(=O)c1ccc(F)cc1` the AC50 was 0.2 µM (active).
For `COc1ccc(Cc2c(N)nc(N)nc2N)cc1`, the “activity, negative = inhibition” value was -7.11%.
In the case of `N=C(N)SCc1nc(-c2ccc(Cl)cc2)no1`, the AC50 is reported as 1.26 µM (active).
`CCn1c(SCC(=O)OC)nnc1C1CCCCC1` was tested, and the “activity, negative = inhibition” value was -14.9%.
With `C/C(=N/NC(=O)Cc1cccn1C)c1ccccc1` the AC50 was 20 µM (active).
For `CCN1CCN(c2nc3ccccc3nc2C(C#N)C(=O)OC2CCCCC2)CC1` (centres undefined), the “activity, negative = inhibition” value was -18.3%.
`O=C(Cn1cccc1)NC1CCCCCC1` was tested, and the “activity, negative = inhibition” value was -20.3%.
With `CC1CCN(C(NC(=O)c2ccco2)C(=O)c2ccccc2)CC1` (centres undefined) the AC50 was 14.1 µM (active).
For `c1csc(CNc2ccnc(-c3ccc4c(c3)OCO4)n2)c1`, the AC50 was 0.316 µM (active).
In the case of `CS(=O)(=O)N1CCC2(CC1)CN(Cc1cc(C(F)(F)F)cc(C(F)(F)F)c1)C2`, the “activity, negative = inhibition” value is reported as 1.68%.
Work on `CCCNC(=O)OC[C@@H]1O[C@H](CCO/N=C\[C@@H](C)[C@H](OCc2ccccc2)C(C)C)C=C[C@@H]1Oc1ccc(OC)cc1` yielded an activity, negative = inhibition of -5.94% [at 11.4 µM].
For `Cc1ccccc1C(=O)Nc1ccc(C(=O)NNC(=O)CCCOc2ccc(Cl)cc2Cl)cc1`, the “activity, negative = inhibition” value was -24.9%.
For `CC(=O)c1cccc(NS(=O)(=O)c2ccc(N/C=C\C(=O)c3ccc(F)cc3)cc2)c1`, the AC50 was 10 µM (active).
For `Oc1ccc(OCc2ccccc2)cc1`, the AC50 was 1.58 µM (active).
`CC(C)c1nnc(NC(=O)c2sc3ccccc3c2Cl)s1` was tested, and the AC50 was 10 µM (active).
`C=CCNC(=O)C1CCN(S(=O)(=O)CC)CC1` was tested, and the “activity, negative = inhibition” value was -0.27%.
For `Cc1cccc(NC(=S)NC(=O)c2cccs2)n1`, the AC50 was 0.794 µM (active).
With `CN1CCN(CCCNC(=O)c2ccc(CSCc3cccc(Cl)c3)o2)CC1` the “activity, negative = inhibition” value was -11%.
With `O=C(O)[C@@H]1C[C@@H](C(=O)O)N1` the AC50 was 31.6 µM (active).
In the case of `CCCCCCCCOC1OC(CO)C(O)C(O)C1NC(C)=O` (centres undefined), the “activity, negative = inhibition” value is reported as 9.81%.
Molecule `O=C1CCC=C1[C@@H](O)CCc1ccccc1` has an activity, negative = inhibition of -4.4% [at 11.4 µM].
For `COC(=O)C1=C(C)Nc2ncnn2C1c1cccnc1` (centres undefined), the “activity, negative = inhibition” value was -5.17%.
`Cc1cccc(NC(=S)NNC(=O)CC(C)O)c1C` (centres undefined) was tested, and the “activity, negative = inhibition” value was -22.8%.
In the case of `COc1ccc(S(=O)(=O)N(CCc2ccccc2)CC(=O)N2CCOCC2)cc1`, the “activity, negative = inhibition” value is reported as -25.1%.
For `Cn1cccc1CC(=O)N/N=C\c1cccs1`, the AC50 was 15.8 µM (active).
Work on `COC(=O)C/C=C\[C@H](C)[C@H](CO)NS(=O)(=O)c1ccc(C)cc1` yielded an activity, negative = inhibition of -2.78% [at 11.4 µM].
With `Cc1ccccc1N(C(=O)Cc1cccs1)C(C(=O)NCC1CCCO1)c1cccnc1` (centres undefined) the “activity, negative = inhibition” value was -0.125%.
Work on `O=C(O)c1ccc(NS(=O)(=O)Cc2ccccc2)cc1` yielded an activity, negative = inhibition of -12.1% [at 11.4 µM].
In the case of `Cn1c(=O)[nH]c(=O)c2c1nc(CN1CCOCC1)n2CCCO`, the “activity, negative = inhibition” value is reported as 2.56%.
`COC(=O)N1CCC2(CC1)CN(C(=O)Nc1cccc(C#N)c1)C2` was tested, and the “activity, negative = inhibition” value was 14.1%.
For `CC(C)CN1CC[C@@]2(CCCN(C(=O)c3cnccn3)C2)C1`, the “activity, negative = inhibition” value was -15.1%.
With `CC1(C)O[C@H]2O[C@@H]([C@H](O)CON3C(=O)c4ccccc4C3=O)[C@H](O)[C@H]2O1` the activity, negative = inhibition was -10.7% [at 11.4 µM].
`CCOc1ccc2nc(NC(=O)c3ccc(S(=O)(=O)N4CCOCC4)cc3)sc2c1` was tested, and the “activity, negative = inhibition” value was -13.6%.
In the case of `Cc1ccc(-n2ncc3c(=O)n(CC(=O)NCC4CCCO4)cnc32)cc1` (centres undefined), the “activity, negative = inhibition” value is reported as -21.7%.
With `c1nc(NC2CCNCC2)c2cc(-c3ccoc3)ccc2n1` the AC50 was 25.1 µM (active).
For `Cc1ccc(C)c(-c2cc(C(=O)NCc3cccs3)c3ccccc3n2)c1`, the AC50 was 2.24 µM (active).
For `O=C1NC(=O)[C@@](Cc2ccccc2)(c2cccnc2)N1`, the “activity, negative = inhibition” value was -17.1% [at 2.29 µM].
With `Cc1cccc(-c2c3c(=O)n(C)c(=O)n(C)c3cn2C2CCCCC2)c1` the “activity, negative = inhibition” value was -28.2%.
In the case of `Cc1oc(-c2ccccc2F)nc1CS(=O)(=O)CC(=O)NCCCN(C)C1CCCCC1`, the “activity, negative = inhibition” value is reported as -6.41%.
In the case of `CCOC(=O)c1cnc2ccc(C)cc2c1Sc1ccccc1C(=O)OC`, the AC50 is reported as 3.55 µM (active).
With `Cc1cccc(-c2noc(-c3cc4ccccc4oc3=O)n2)c1` the AC50 was 3.16 µM (active).
For `CN(C)C(=O)N1CCCC(C(=O)NCCc2ccccc2)C1` (centres undefined), the “activity, negative = inhibition” value was 8.15%.
For `CC1=C(C)/C(=N\OC(=O)/C=C/c2ccccc2)C=CC1=O`, the AC50 was 14.1 µM (active).
For `CCCc1ccc(-c2cc(C(=O)NN3CCOCC3)c3ccccc3n2)cc1`, the “activity, negative = inhibition” value was -12.5%.
For `COc1ccc(NC(=O)CCNS(=O)(=O)c2ccc3c(c2)c(=O)n(C)c(=O)n3C)cc1`, the “activity, negative = inhibition” value was 7.33%.
With `O=C(CCN1C(=O)c2ccccc2C1=O)Oc1ccc2ccccc2c1` the AC50 was 17.8 µM (active).
`CCN(CC)C(=O)CSc1nnc(C2CCCCC2)o1` was tested, and the “activity, negative = inhibition” value was 10.2%.
`O=C(O)c1c[nH]c2cc(OCc3ccccc3)ccc2c1=O` gave an activity, negative = inhibition of -19.1% [at 11.4 µM].
For `C/C(=N\NC(N)=O)c1ccc(Cl)cc1`, the AC50 was 3.16 µM (active).
In the case of `COc1ccc(NC(=O)c2cc(S(=O)(=O)N3CCS(=O)(=O)CC3)ccc2Cl)cc1`, the “activity, negative = inhibition” value is reported as 6.23%.
`Cc1ccc(C(=O)NCCCN2CCOCC2)cc1N1CCCC1=O` was tested, and the “activity, negative = inhibition” value was -2.59%.
With `O=C(CC(=O)NN=C1CCCC1)NCCc1ccccc1` the “activity, negative = inhibition” value was -25.7%.
For `C=CCOc1ccccc1OC[C@H](O)CNC(C)C`, the AC50 was 5.01 µM (active).
With `CCCCN1C2=NCCCN2c2ccccc21` the AC50 was 25.1 µM (active).
With `Cc1cc(C)cc(N(C(=O)Cc2cccs2)C(C(=O)NC2CCCCC2)c2ccccn2)c1` (centres undefined) the “activity, negative = inhibition” value was -28.1%.
For `Cn1cccc1C(=O)N1CCC2(CCCN(c3cccc(-c4ccccc4)c3)C2)CC1`, the AC50 was 15.8 µM (active).
With `CCOC(=O)c1cccc(NC(=O)COc2ccc([N+](=O)[O-])cc2)c1` the AC50 was 12.6 µM (active).
In the case of `Cc1cnc(CNc2ccnc(-c3c(C)noc3C)n2)cn1`, the AC50 is reported as 12.6 µM (active).
% is set by controls: 0 for no effect and ±100 for the full control effect.
